From PubChem BioAssay (NCI)
Compounds without any hit were thinned out: in the full panel of roughly 83,000, 20% have a hit.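 How to read the values: 0–100, growth inhibition (40 = 60% inhibited); 0, no net growth; -100 to 0, cell death (-40 = 40% of starting cells died; -100 = all dead).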 Unmarked numbers belong to inactive results. The source made the active and inactive calls. Rule for the calls: active = growth percent below 10; inactive = the rest.

What was measured:
Assay in all cases: NCI-60 one-dose screen, 48 h (100 = growth as untreated, 0 = no growth, -100 = all killed)
[1] = tested on: K-562 leukemia; settings: 10 µM unless noted
[2] = tested on: MALME-3M melanoma; settings: 10 µM unless noted
[3] = tested on: MDA-MB-231 breast; settings: 10 µM unless noted
[4] = tested on: RXF 393 renal; settings: 10 µM unless noted
[5] = tested on: SF-268 CNS; settings: 10 µM unless noted
[6] = tested on: SF-295 CNS; settings: 10 µM unless noted
[7] = tested on: SF-539 CNS; settings: 10 µM unless noted
[8] = tested on: UACC-257 melanoma; settings: 10 µM unless noted
[9] = tested on: M14 melanoma; settings: 10 µM unless noted
[10] = tested on: HCT-15 colon; settings: 10 µM unless noted
[11] = tested on: HT29 colon; settings: 10 µM unless noted
[12] = tested on: SNB-75 CNS; settings: 10 µM unless noted
[13] = tested on: SNB-19 CNS; settings: 10 µM unless noted
[14] = tested on: U251 CNS; settings: 10 µM unless noted
[15] = tested on: PC-3 prostate; settings: 10 µM unless noted
[16] = tested on: SK-MEL-5 melanoma; settings: 10 µM unless noted
[17] = tested on: UACC-62 melanoma; settings: 10 µM unless noted
[18] = tested on: LOX IMVI melanoma; settings: 10 µM unless noted
[19] = tested on: SK-MEL-28 melanoma; settings: 10 µM
[20] = tested on: SK-MEL-2 melanoma; settings: 10 µM unless noted

Structure (SMILES)	growth [1]	growth [2]	growth [3]	growth [4]	growth [5]	growth [6]	growth [7]	growth [8]	growth [9]	growth [10]	growth [11]	growth [12]	growth [13]	growth [14]	growth [15]	growth [16]	growth [17]	growth [18]	growth [19]	growth [20]
COc1ccc(N(C)c2nc(N)nc3sc4c(c23)CCCC4)cc1	7.85% (active)	50.1%	25.5%	46.6%	30%	14.5%	-6.54% (active)	39%	1.13% (active)	4.87% (active)	-4.37% (active)	51.3%	23.8%	15.8%	27%	-24.9% (active)	42.9%	22.6%	55%	16.6%
COc1ccc2sc(N(Cc3cccnc3)C(=O)c3ccc(C#N)cc3)nc2c1	16.4%	60.9%	71.5%	92.8%	87.7%	35.6%	70.5%	-46.3% (active)	25.4%	66.1%	23.4%	74%	98.6%	67.4%	78.2%	80.9%	86.9%	75.9%	50.2%	109%
OCCNc1nc(Nc2ccc(C3=NN(c4cc(Cl)cc(Cl)c4)C(c4ccc(C(F)(F)F)cc4)C3)cc2)nc(N2CCOCC2)n1 (stereo not given)	53.9%	90%	59.7%	19.7%	74.1%	71%	54.3%	94.5%	90.5%	49.3%	55.9%	68.4%	87.6%	63.4%	62.9%	76%	69.7%	44.8%	81.4%	116%
CNCCNc1nc2ccccc2c2c(=O)c3cc(F)ccc3sc12	-47.1% (active)	68.1%	19.5%	62%	44.3%	95.2%	71.6%	54.4%	1.91% (active)	13.6%	-30.9% (active)	47.4%	69.1%	-53.3% (active)	34%	88.1%	22.3%	17.7%	84.6%	85.2%
CCOC(=O)C1=C(C)N=c2s/c(=C\c3ccccc3O)c(=O)n2C1c1ccc(OC)c2ccccc12 (stereo not given)	-48.4% (active)	-86.7% (active)	-38.9% (active)	-20.6% (active)	37.6%	-83.5% (active)	-83.7% (active)	-85.8% (active)	-71.7% (active)	1.84% (active)	-52.2% (active)	-44.2% (active)	58.1%	-68.6% (active)	22.9%	-98.1% (active)	-85.4% (active)	-85.6% (active)	-96.2% (active)	-75.5% (active)
COC(=O)c1ccc(NC(=O)CSc2nc3ccccc3c(=O)n2-c2ccccc2)cc1	95.1%	109%	95.7%	111%	92%	102%	100%	90.4%	105%	105%	108%	92.1%	99.3%	102%	103%	94%	96.3%	98.4%	113%	105%
CCN(CCO)CCNc1ccc(C)c2sc3cc(Cl)ccc3c(=O)c12	-43.6% (active)	-27.8% (active)	-42.8% (active)	5.22% (active)	44.6%	12.5%	73.1%	-49.8% (active)	-74.2% (active)	-44.9% (active)	-77.3% (active)	62.5%	44.5%	-32.1% (active)	21.8%	-94.3% (active)	-53.1% (active)	-94.8% (active)	-61.7% (active)	94.4%
FC(F)(F)c1cccc(Nc2nc3ccccc3nc2Nc2cccc(C(F)(F)F)c2)c1	-19.6% (active)	-81.6% (active)	-56.3% (active)	-89.6% (active)	-9.63% (active)	-78.9% (active)	-78.7% (active)	-75.1% (active)	-69.9% (active)	2.32% (active)	-53.7% (active)	-92.3% (active)	7.81% (active)	-34% (active)	15.4%	-95.6% (active)	-62.6% (active)	-79.4% (active)	-85.5% (active)	-62.5% (active)
